This note sets out measurements from PubChem BioAssay AID602162 (NMMLSC, 2011).

The structures appear in SMILES notation. Out of some 360,000 compounds screened, about 690 (0.19%) were called active.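 The calls were made as follows: active = fluorescence ratio to DMSO below 75%, the collection mean minus 3 SD; inconclusive = too few cells collected in the well; inactive = the rest.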 The full list was thinned out, with actives kept by preference.

The target of this test is ATP-binding cassette sub-family B member 6 (Homo sapiens) (UniProt Q9NP58). Put plainly: blockers of ABCB6-driven porphyrin uptake – K562-ABCB6 cells, flow cytometry, MLPCN library, primary screen (AID 602162).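 Also: signal is porphyrin accumulated inside mitochondria; 100% equals median channel fluorescence of DMSO control wells; lower ratio means ABCB6 inhibition with less porphyrin fluorescence.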 To be noted: K562-ABCB6 porphyrin accumulation, 1 h, at 10 µM, stronger effect = lower value. On the technique in general: A flow cytometer gives signals particle by particle.
ATP-binding cassette sub-family B member 6 (Homo sapiens), sequence (Q9NP58 whole entry, looked up): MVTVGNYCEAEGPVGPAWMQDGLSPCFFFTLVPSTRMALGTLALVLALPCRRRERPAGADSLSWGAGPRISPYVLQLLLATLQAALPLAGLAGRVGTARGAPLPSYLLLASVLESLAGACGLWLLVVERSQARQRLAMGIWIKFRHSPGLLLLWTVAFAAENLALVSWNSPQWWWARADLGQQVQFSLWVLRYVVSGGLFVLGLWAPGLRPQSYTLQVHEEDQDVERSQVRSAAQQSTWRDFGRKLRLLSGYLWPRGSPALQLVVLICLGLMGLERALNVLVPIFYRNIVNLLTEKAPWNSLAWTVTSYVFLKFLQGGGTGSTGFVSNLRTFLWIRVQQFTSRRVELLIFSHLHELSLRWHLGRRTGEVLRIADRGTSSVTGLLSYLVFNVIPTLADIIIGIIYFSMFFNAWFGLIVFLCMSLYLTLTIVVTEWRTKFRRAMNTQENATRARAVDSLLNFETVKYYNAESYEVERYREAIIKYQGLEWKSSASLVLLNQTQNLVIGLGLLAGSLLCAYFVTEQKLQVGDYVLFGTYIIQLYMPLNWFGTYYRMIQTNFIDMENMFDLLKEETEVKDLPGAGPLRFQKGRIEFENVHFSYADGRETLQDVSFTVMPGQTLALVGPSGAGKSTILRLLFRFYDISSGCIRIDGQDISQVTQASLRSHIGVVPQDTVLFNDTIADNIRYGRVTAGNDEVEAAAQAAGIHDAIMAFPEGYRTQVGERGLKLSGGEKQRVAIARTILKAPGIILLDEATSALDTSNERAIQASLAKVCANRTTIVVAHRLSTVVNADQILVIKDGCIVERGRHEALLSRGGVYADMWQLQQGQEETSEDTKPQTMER
Take `CCn1c(COc2ccccc2)nnc1SCC(=O)Nc1ccc2c(c1)OCCO2`: the fluorescence ratio to DMSO is 73% (active).

For the compound `COc1c(O)ccc2c1CN1CCc3cc4c(cc3C1C2)OCO4` (stereo unspecified), the fluorescence ratio to DMSO was 102% (inactive).

For the compound `CC(C(=O)Nc1ccccc1-c1ccccc1)N1CCOCC1` (stereo unspecified), the fluorescence ratio to DMSO is 104% (inactive).

Turning to `CSC1=NN(c2ccccc2)CN(c2ccccc2)N1C`, the fluorescence ratio to DMSO is 98% (inactive).

For `CC(C)[C@H](NC(=O)Nc1ccc(S(N)(=O)=O)cc1)C(=O)O`, the fluorescence ratio to DMSO is 107% (inactive).

Consider `Cc1cccc(NS(=O)(=O)c2ccc(C)c(C(=O)NCc3cccnc3)c2)c1`, for which the fluorescence ratio to DMSO was 98% (inactive).

Consider `CC(C)(C)C(=O)c1cnc(Nc2ccccc2)s1`, for which the fluorescence ratio to DMSO is 94% (inactive).

`O=C1OC(Oc2ccc(Br)cc2)(c2ccccc2)c2ccccc21` (stereo unspecified): the fluorescence ratio to DMSO is 93% (inactive).

`CCOc1cc2[nH]c(=S)n(Cc3ccc(C(=O)NCCOC)cc3)c(=O)c2cc1OCC`: the fluorescence ratio to DMSO was 98% (inactive).

For the compound `Cc1ccccc1Cn1c(C)c(C(=O)NCc2cccc(C(F)(F)F)c2)sc1=O`, the fluorescence ratio to DMSO was 98% (inactive).

With `CC(C)C(=O)NCC(c1cccs1)S(=O)(=O)c1ccc(F)cc1` (stereo unspecified), the fluorescence ratio to DMSO was 11% (active).

Consider `CCCCn1nc(C(=O)N2CCc3ccccc32)c2ccccc2c1=O`, for which the fluorescence ratio to DMSO is 102% (inactive).

On to `C=C1CCN([C@H](C(=O)NCc2cc(OC)c(OC)c(OC)c2)C(C)C)S(=O)(=O)c2ccccc21`, for which the fluorescence ratio to DMSO is 97% (inactive).

With `Cc1cc(C(=O)CSc2nc(N)cc(=O)[nH]2)c(C)n1-c1cccc(F)c1`, the fluorescence ratio to DMSO is 72% (active).

On to `COCCNc1cc(-c2ccccc2)nc2cc(-c3cccc(F)c3)nn12`, for which the fluorescence ratio to DMSO was 97% (inactive).

In the case of `CCCOc1cccc(C(=O)Nc2ccccc2C(=O)N2CCN(C)CC2)c1`, the fluorescence ratio to DMSO was 99% (inactive).

On to `CCOc1ccc(CCNC(=O)COC(=O)c2ccc(C)c(S(=O)(=O)N3CCOCC3)c2)cc1OCC`, for which the fluorescence ratio to DMSO is 101% (inactive).

Regarding `Cc1cnc(C(=O)OCc2c(C)cc(C(C)(C)C)cc2C)cn1`, the fluorescence ratio to DMSO is 104% (inactive).

On to `CCOc1ccc(OCC(=O)OC(C)C(=O)NC2CCCCC2C)cc1` (stereo unspecified), for which the fluorescence ratio to DMSO was 99% (inactive).

With `COCCCNc1ccn2nc(-c3ccc(CC(C)C)cc3)cc2n1`, the fluorescence ratio to DMSO was 100% (inactive).

Take `O=C(c1cnn2ccccc12)N1CCc2ccccc21`: the fluorescence ratio to DMSO was 103% (inactive).
